{"source": "PubChem BioAssay (NCATS)", "molecular_target": "Calcium and integrin-binding protein 1 (Homo sapiens) (UniProt Q99828)", "sequence (Q99828 whole entry, looked up)": "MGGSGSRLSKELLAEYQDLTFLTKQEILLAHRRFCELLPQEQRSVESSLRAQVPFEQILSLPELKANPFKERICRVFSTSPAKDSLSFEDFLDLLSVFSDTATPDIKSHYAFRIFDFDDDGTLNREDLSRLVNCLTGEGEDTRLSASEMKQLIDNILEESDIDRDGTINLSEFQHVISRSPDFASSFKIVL", "test": "Confirmatory qHTS for Identification of Calcium Integrin Binding Protein 1 (CIB1) Competitor (AID 1508617); further: nearly all actives have a fitted effect of over 65% in size; further: potency means the concentration at half of the fitted maximal effect", "conditions": "CIB1 binding competition assay, biochemical qHTS; series mostly up to 114 µM", "outline": "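Confirmatory qHTS measures displacement of a FITC-alphaIIb peptide (100 nM) from CIB1-GST (1 uM) by fluorescence polarization. Calcium-containing HEPES buffer, pH 7.4; two 15 min room-temperature incubations.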", "note": "Inconclusive results are not listed. A call without a number means that no potency is given here. Active and inactive are the calls of the source. The call rests on the fitted dose curve; in most records, active means well fitted inhibition curve with a large enough effect; inconclusive means small, poorly fitted or top-dose-only effect; inactive means no such curve, though single readings can be large or run the other way."}
{"molecule": "O=C1CCCC2=C1C(c1cccnc1Br)N=C(Nc1nc3ccccc3o1)N2", "note": "(stereo not drawn)", "values": [{"measurement": "Potency", "result": "inactive"}]}
{"molecule": "Cc1ccc(C(=O)NC(c2ccco2)c2cc(Cl)c3cccnc3c2O)cc1", "note": "(stereo not drawn)", "values": [{"measurement": "Potency", "result": "inactive"}]}
{"molecule": "O=[S+]([O-])(NCc1nccs1)c1ccc(Nc2nc(-c3ccccc3)cs2)cc1", "values": [{"measurement": "Potency", "result": "50.1 µM (active)"}]}
{"molecule": "O=C(NNC(=O)c1nc2ccccc2[nH]1)OCc1ccccc1", "values": [{"measurement": "Potency", "result": "inactive"}]}
{"molecule": "CN(C(=O)c1cccs1)c1cccnc1", "values": [{"measurement": "Potency", "result": "31.6 µM (active)"}]}
{"molecule": "O=C1CCCC2=C1C(c1ncccc1C(F)(F)F)N=C(Nc1nc3ccccc3o1)N2", "note": "(stereo not drawn)", "values": [{"measurement": "Potency", "result": "inactive"}]}
{"molecule": "Cc1ccccc1NC(=O)CN1C(=O)N/C(=C\\c2cn(-c3cccc(C(=O)O)c3)cn2)C1=O", "values": [{"measurement": "Potency", "result": "inactive"}]}
{"molecule": "CCOc1ccc(CCNC(=O)c2ccc(N3N=C(C)CC3=O)cc2)cc1OCC", "values": [{"measurement": "Potency", "result": "inactive"}]}
{"molecule": "O=C(O)c1ccc(O)c2ncc(-c3n[nH]nc3-c3ccccc3)cc12", "values": [{"measurement": "Potency", "result": "inactive"}]}
{"molecule": "CCc1ccc(NC(=O)C(=O)NNC(=O)c2cccs2)cc1", "values": [{"measurement": "Potency", "result": "inactive"}]}
{"molecule": "NC(=O)C1CCN(c2ncc(Br)s2)CC1", "values": [{"measurement": "Potency", "result": "50.1 µM (active)"}]}
{"molecule": "Cc1ccc(S(=O)(=O)Nc2ccc(Br)cc2C(=O)Nc2nc(-c3ccccc3)cs2)cc1", "values": [{"measurement": "Potency", "result": "inactive"}]}
{"molecule": "Cc1ccc(S(=O)(=O)Nc2cc3c(cc2C(=O)Nc2nc(-c4ccccc4)cs2)OCO3)cc1", "values": [{"measurement": "Potency", "result": "inactive"}]}
{"molecule": "O=C(O)c1ccccc1SC1=NS(=O)(=O)c2ccccc21", "values": [{"measurement": "Potency", "result": "inactive"}]}
{"molecule": "CCOC(=O)c1[nH]c2c(c1C)C(=S)CC(c1ccco1)C2", "note": "(stereo not drawn)", "values": [{"measurement": "Potency", "result": "39.8 µM (active)"}]}
{"molecule": "N#Cc1ccc(NS(=O)(=O)c2ccc(NC(=O)Cc3ccc(Cl)c(Cl)c3)cc2)cc1", "values": [{"measurement": "Potency", "result": "inactive"}]}
{"molecule": "O=C(Nc1nc(-c2ccccc2)cs1)c1ccncc1NS(=O)(=O)c1cccc2cccnc12", "values": [{"measurement": "Potency", "result": "35.5 µM (active)"}]}
{"molecule": "Cc1ccc(CNc2ncnc3ccc(-c4ccc([C@@H](C)O)o4)cc23)o1", "values": [{"measurement": "Potency", "result": "inactive"}]}
{"molecule": "NC[C@@H](O)c1ccc(O)c(O)c1", "values": [{"measurement": "Potency", "result": "inactive"}]}
{"molecule": "N#Cc1ccc(N[S+](=O)([O-])c2ccc(Nc3nc(-c4ccccc4)cs3)cc2)cc1", "values": [{"measurement": "Potency", "result": "44.7 µM (active)"}]}
{"molecule": "NS(=O)(=O)c1ccc(Nc2nc(-c3ccccc3)cs2)cc1", "values": [{"measurement": "Potency", "result": "50.1 µM (active)"}]}
{"molecule": "Oc1cccc2cc(C3CC3)cnc12", "values": [{"measurement": "Potency", "result": "inactive"}]}
{"molecule": "N#Cc1ccc(NS(=O)(=O)c2ccc(NC(=O)Cc3ccc(F)c(Cl)c3)cc2)cc1", "values": [{"measurement": "Potency", "result": "inactive"}]}
